# Data from PubChem BioAssay.
# Active and inactive are the calls of the source. No rule for the calls is given here.
# Target: Pantothenate synthetase (Mycobacterium tuberculosis (strain ATCC 25618 / H37Rv)) (UniProt P9WIL5)
# Assay: Coupled enzyme confirmation of inhibitors against recombinant Mtb PanC (AID 375);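 also: 0% = full reaction with vehicle and 100% = no enzyme background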
# Details: coupled enzyme assay; at 10 µM, hits give high values
# Pantothenate synthetase (Mycobacterium tuberculosis (strain ATCC 25618 / H37Rv)), sequence (P9WIL5 whole entry, looked up): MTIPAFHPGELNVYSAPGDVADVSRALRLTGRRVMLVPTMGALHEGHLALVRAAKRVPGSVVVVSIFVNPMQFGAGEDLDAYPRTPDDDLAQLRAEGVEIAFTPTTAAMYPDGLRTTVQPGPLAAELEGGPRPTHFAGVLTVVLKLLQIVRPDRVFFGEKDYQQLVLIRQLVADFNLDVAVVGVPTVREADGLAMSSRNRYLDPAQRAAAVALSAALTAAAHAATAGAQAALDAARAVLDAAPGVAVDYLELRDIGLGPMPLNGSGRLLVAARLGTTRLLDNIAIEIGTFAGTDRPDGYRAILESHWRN
row,SMILES,inhibition
1,CC1=C(C(N)=O)C(c2ccccn2)n2nc(SCc3ccccc3)nc2N1 (centres undefined),0% (inactive)
2,COCc1cc(C)nc(Nc2ccc(C)cc2C)c1C#N,0% (inactive)
3,COc1cc(C2C(C(=O)c3ccc(C)o3)=C(O)C(=O)N2c2cc(C)on2)cc(Br)c1O (centres undefined),0% (inactive)
4,O=C(NCCN1CCOCC1)NC1(C(F)(F)F)Oc2ccc(Cl)cc2O1 (centres undefined),0% (inactive)
5,CC1CN(Cc2nc3c(c(=O)[nH]c(=O)n3C)n2CC(N)=O)CC(C)O1 (centres undefined),4% (inactive)
6,CCCCOc1ccccc1NC(=O)c1ccco1,0% (inactive)
7,Cc1cc(OCC(=O)Nc2ccc3oc(-c4ccncc4)nc3c2)ccc1Cl,0% (inactive)
8,O=C(CSc1nnc(SCc2ccc(Cl)cc2)s1)N1CCN(C(=O)c2ccco2)CC1,7% (inactive)
9,O=C(NCc1cccs1)c1cc2c(s1)CS(=O)(=O)C2,1% (inactive)
10,CCOC(=O)c1[nH]nc(N)c1NC(=O)c1ccc(Cl)cc1Cl,0% (inactive)
11,CCCC(=O)Nc1cc(C)c2c(=O)oc3ccccc3c2n1,2% (inactive)
12,CN(C)c1ccc(C(=O)Nc2nnc(-c3ccc(Cl)cc3)o2)cc1,0% (inactive)
13,COc1cc(S(=O)(=O)n2nnc3ccccc32)c(OC)cc1Cl,3% (inactive)
14,Cc1ccc2[nH]c(=O)c(CN(CCc3ccccc3)Cc3nnnn3CC3CCCO3)cc2c1 (centres undefined),2% (inactive)
15,COc1ccc2c(c1)[nH]c1c(=O)n(CC3CCCO3)cnc12 (centres undefined),1% (inactive)
16,Cc1cc(Nc2ccccc2N2CCOCC2)n2ncnc2n1,0% (inactive)
17,CSc1ccc(Cn2nnc(C(=O)NCc3ccccc3)c2N)cc1,0% (inactive)
18,COc1cccc(N2CCN(CC(=O)NCc3cccs3)CC2)c1,3% (inactive)
19,Cc1nnc(N(Cc2ccco2)C(=O)c2cccc(C#N)c2)s1,2% (inactive)
20,CC(=O)Nc1cccc(NC(=O)c2oc3ccccc3c2C)c1,0% (inactive)
21,Cn1c(=O)c2c(-c3ccncc3)c3c(nc2n(C)c1=O)-c1ccccc1C3=O,0% (inactive)
22,O=C(O)c1cccc(NC(=O)C23CC4CC(C2)CC(n2cnc(Cl)n2)(C4)C3)c1,1% (inactive)
23,Cc1cc(C(=O)Nc2sc3c(c2C#N)CCCCC3)cs1,0% (inactive)
24,Fc1ccc(-n2c(Cc3ccccc3)nnc2SCc2nc(-c3cccs3)no2)cc1,0% (inactive)
